Measurements taken from PubChem BioAssay AID875 (National Center for Advancing Translational Sciences (NCATS), 2007).
Among all 75,000 compounds or so, about 35 (0.05%) were called active. Calls follow the shape of the dose curve; as a rule, active = well fitted inhibition curve with a large enough effect; inconclusive = small, poorly fitted or top-dose-only effect; inactive = no such curve, though single readings can be large or run the other way. The list comes from a sample in which actives are over-represented; it also holds similar structures and randomly drawn compounds.

What follows are molecules tested against Breast cancer type 1 susceptibility protein (Homo sapiens) (UniProt P38398) (assay: qHTS Assay for Inhibitors of BRCT-Phosphoprotein Interaction (Green Fluorophore)). Settings: BRCA1 BRCT-phosphopeptide binding, green fluorescence polarization; series mostly up to 76.9 µM; activity change, negative = inhibition: at the top concentration.
Protocol: NIH Molecular Libraries Screening Centers Network [MLSCN]
NIH Chemical Genomics Center [NCGC]
PI Name: Natarajan, Amarnath; University of Texas
A complex of BRCT (C-terminal portion of BRCA1, MW ~35 kDa, His-tagged) and fluorescently labeled pBACH1 phosphorylated 10 aa peptide fragment of BACH1, a helicase implicated in DNA repair, is incubated with library members. Inhibitors of BRCT-pBACH1 binding are detected by a decrease in the fluorescence polarization (FP) of the fluorophore. In order to minimize the effect of fluorescence artifacts and to increase the overall robustness of the screen, the compound library members were incubated in separate reactions with fluorescein labeled probe-protein complexes. Protein and labeled probes were supplied by Dr. Amarnath Natarajan, Department of Pharmacology and Toxicology, University of Texas Medical Branch Galveston, TX.
Assay Buffer: 16mM Na2HPO4, 4 mM NaH2PO4, 150 mM NaCl, 1 mM EDTA, 1 mM DTT, 0.02% NaN3, and 0.01% Tween 20 at pH 7.3.
100 nM labeled decapeptide/250 nM protein in columns 1, 2, 5 - 48. Titration of unlabeled decapeptide control (from 10 mM, then 1:2 dilution in duplicate) pin-transferred to column 2, rows 1 to 16. Column 1 is neutral.
Three uL of reagents were dispensed to 1536-well Greiner black solid-bottom plates. Compounds and controls (23 nL) were transferred
via Kalypsys PinTool. The plates were incubated for 12 min at room temperature, and then read on ViewLux (Perkin-Elmer) High throughput CCD imager using FITC for the fluorescein-labeled decapeptide probe polarization filter sets. During dispense, reagent bottles were kept submerged into 4 deg C water bath and all liquid lines were covered with aluminum foil to minimize probe and protein degradation. All screening operations were performed on a Kalypsys robotic system (Kalypsys, Inc., San Diego, CA) containing one RX-130 and two RX-90 anthropomorphic robotic arms. The timing and order of assay plates passing through the screening system were adjusted such that each compound library plate was assayed against the fluorescein- and rhodamine-labeled assay systems at immediately adjacent time points.

Chain of Breast cancer type 1 susceptibility protein (Homo sapiens) (P38398 whole entry, looked up): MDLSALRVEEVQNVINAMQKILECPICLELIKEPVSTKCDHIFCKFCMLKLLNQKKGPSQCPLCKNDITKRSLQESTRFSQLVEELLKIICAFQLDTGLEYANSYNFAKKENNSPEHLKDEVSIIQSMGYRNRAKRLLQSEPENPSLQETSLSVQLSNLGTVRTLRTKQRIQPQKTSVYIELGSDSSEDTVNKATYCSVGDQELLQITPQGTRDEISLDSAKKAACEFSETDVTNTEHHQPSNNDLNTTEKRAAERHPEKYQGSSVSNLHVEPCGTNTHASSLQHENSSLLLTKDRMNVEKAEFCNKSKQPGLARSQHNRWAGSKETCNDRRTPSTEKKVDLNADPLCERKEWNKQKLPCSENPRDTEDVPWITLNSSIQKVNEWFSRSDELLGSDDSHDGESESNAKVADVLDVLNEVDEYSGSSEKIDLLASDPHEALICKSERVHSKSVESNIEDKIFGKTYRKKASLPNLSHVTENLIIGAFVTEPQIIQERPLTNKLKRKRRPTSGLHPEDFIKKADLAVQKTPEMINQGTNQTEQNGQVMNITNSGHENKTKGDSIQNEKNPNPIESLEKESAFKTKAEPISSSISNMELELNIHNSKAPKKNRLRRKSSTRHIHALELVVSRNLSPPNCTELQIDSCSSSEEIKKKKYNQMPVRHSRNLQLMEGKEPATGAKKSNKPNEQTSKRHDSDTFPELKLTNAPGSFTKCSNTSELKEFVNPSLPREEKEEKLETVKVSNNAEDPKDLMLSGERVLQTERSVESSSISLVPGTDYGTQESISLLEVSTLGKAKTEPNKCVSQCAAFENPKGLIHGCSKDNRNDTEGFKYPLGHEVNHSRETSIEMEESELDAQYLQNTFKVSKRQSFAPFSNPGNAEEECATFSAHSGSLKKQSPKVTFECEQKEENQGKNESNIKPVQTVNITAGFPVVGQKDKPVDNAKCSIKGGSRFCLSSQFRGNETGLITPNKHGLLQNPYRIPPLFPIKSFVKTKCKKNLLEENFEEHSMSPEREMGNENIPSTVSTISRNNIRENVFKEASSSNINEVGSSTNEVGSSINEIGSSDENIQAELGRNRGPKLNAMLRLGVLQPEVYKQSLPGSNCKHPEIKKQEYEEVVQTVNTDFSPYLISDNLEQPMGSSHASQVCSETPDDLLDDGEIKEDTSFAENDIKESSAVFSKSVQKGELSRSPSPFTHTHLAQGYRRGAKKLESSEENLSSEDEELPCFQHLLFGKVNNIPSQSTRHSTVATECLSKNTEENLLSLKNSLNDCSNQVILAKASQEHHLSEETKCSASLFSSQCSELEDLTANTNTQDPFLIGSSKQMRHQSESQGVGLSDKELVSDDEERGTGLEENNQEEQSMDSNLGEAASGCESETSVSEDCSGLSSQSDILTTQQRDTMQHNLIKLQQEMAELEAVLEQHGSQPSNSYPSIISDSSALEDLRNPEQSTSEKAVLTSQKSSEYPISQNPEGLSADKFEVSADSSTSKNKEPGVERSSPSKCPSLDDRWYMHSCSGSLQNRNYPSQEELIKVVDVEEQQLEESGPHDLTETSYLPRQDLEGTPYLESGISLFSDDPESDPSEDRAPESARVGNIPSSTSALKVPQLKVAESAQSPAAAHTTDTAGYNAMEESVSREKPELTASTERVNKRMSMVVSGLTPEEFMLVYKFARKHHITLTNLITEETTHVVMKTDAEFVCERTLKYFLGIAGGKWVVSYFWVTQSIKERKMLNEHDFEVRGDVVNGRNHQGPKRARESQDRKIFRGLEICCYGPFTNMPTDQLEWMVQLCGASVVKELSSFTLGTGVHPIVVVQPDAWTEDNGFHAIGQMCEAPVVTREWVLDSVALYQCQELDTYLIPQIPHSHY

Activity change, negative = inhibition, inactive:
Cc1sc2c(c1C)c(=O)n(-c1ccccc1)c1nncn21 -0.541%, COc1ccc2c(=O)cc(-c3ccccc3)oc2c1O -2.2%, CC(C)NC(=O)N1CC[C@@]2(CCCN(C(=O)c3cccc(F)c3)C2)C1 -3.78%, CCOC(=O)/C=c1\s/c(=C\c2ccccc2OC)c(=O)n1CC(=O)N1CCOCC1 -0.845%, CC1(C)OC2CC(=O)OC[C@@]23C1CC(=O)[C@]1(C)C3CC[C@@]2(C)C(c3ccoc3)OC(=O)C3O[C@@]321 (stereo not given in full) -3.56%, CC(=O)N(Cc1cccs1)C1CCOC(C)(C)C1 (stereo not given) -1.07%, O=c1c2c(nc3n1CCCCC3)sc1c(O)cccc12 0.259%, Cc1ccc(C)c(NC(=O)C2CC(=O)N(C(C)C)C2)c1 (stereo not given) -0.457%, COC(=O)c1ccc(CN(c2ccccc2OC)S(=O)(=O)c2cccs2)o1 -0.914%, O=C(CCC(=O)N1CCN(S(=O)(=O)c2ccccc2)CC1)NC1CCCc2ccccc21 (stereo not given) -0.237%, FC(F)(F)c1ccc(CN2C[C@@H]3C(c4ccccc4)C4(c5ccccc5)CC3(C4)[C@H]2c2ccccc2)cc1 (stereo not given in full) 2.27%, Cc1ccc(S(=O)(=O)c2c(N)n(C)c3nc4ccccc4nc23)cc1 3.01%, COC(=O)Nc1ccc(S(=O)(=O)N(C)CC(F)(F)C(F)F)cc1 2.58%, C[C@H](CCC(=O)O)[C@H]1CC[C@@H]2[C@H]3CC[C@H]4C[C@H](O)CC[C@@]4(C)[C@@H]3CC[C@@]21C -0.353% [at 15.4 µM], O=C(c1cc(C(F)(F)F)cc(C(F)(F)F)c1)N1CCC2(CCCN(Cc3ccncc3)C2)CC1 -0.118%, CC(=O)O[C@]1(C(C)=O)CC[C@@H]2[C@@H]3C=C(C)C4=CC(=O)CC[C@@]4(C)[C@H]3CC[C@]21C 0.539% [at 34.4 µM], c1ccc(-c2noc(-c3cccs3)n2)nc1 -2.54%, CC(C)C[C@H](NC(=O)NCCc1ccc(Cl)cc1)C(=O)O 0.662%, COc1ccc(-c2nc3cnc(OC)nc3n(Cc3ccc(F)cc3)c2=O)cc1 -2.13%, CCCOc1cccc(C(=O)Nc2nnn(CCC)n2)c1 -2.09%, COc1cc(-c2nc(S(=O)(=O)c3ccc(Cl)cc3)c(N(C)C)o2)cc(OC)c1OC -2.4%, O=C(c1cnccn1)N1CCC2(CCN(Cc3cc(C(F)(F)F)cc(C(F)(F)F)c3)CC2)CC1 0.461%, COc1ccc2c(c1)C=CC1(O2)N(CCO)c2ccccc2C1(C)C (stereo not given) 7.47%, CCSc1ncnc2c(C#N)c3n(c12)CCCCC3 4.45%, CC1=C(C(=O)Nc2ccccc2)C(c2cccs2)C(C#N)=C(SCC#N)N1 (stereo not given) 32.1%, CCCCCn1c(SCCC(C)C)nc2c1c(=O)[nH]c(=O)n2C -2.32%, O=C(c1csnn1)N1CCC[C@@]2(CCN(Cc3nccs3)C2)C1 -1.37%, C(=C\c1ccccc1)/CSc1nnc(-c2cccnc2)n1Cc1ccco1 -0.527%, CC(=O)c1ccc(-n2nnnc2SCC(=O)N2CCN(C(=O)c3ccco3)CC2)cc1 0.328%, CC(=O)Nc1ccc(S(=O)(=O)N2CCSCC2)cc1 0.335%, O=C1OC(C(O)CO)C(O)=C1O (stereo not given) -0.826% [at 3.08 µM], CCC1=C(OC(=O)N(CC)CC)N2C(=O)OC(=NCCc3c[nH]c4ccccc34)[C@]2(C)[C@H]2C1=CC[C@H]1C(=O)N(CC)C(=O)[C@H]12 -2.62%, O=[n+]1c2c(n([O-])c3cc(Br)ccc31)CCC2 -1.52%, OCc1n[nH]c(CO)n1 -3.47%, Nc1nnc(C2CCCC2)s1 0.21%, COC(=O)[C@@H]1C[C@@]2(O)[C@H](O)[C@H](O)[C@H](O)C[C@H]2N1CC1CCCCC1 -2.7%, COC1C[C@@H](O[C@@H]2C(C)C(=O)OC(C)C(C)C(O)C(C)C(=O)[C@@]3(CO3)CC(C)C(OC3OC(C)CC(N(C)C)C3O)C2C)OC(C)[C@@H]1O (stereo not given in full) -1.55% [at 3.08 µM], CN1CCCC1CCO[C@@](C)(c1ccccc1)c1ccc(Cl)cc1 (stereo not given in full) -4.61% [at 3.08 µM], CCOc1ccccc1N(CC(=O)NC1CCCCC1)C(=O)CCCC(=O)Nc1ccccn1 -1.87%, CCCC(=O)N1c2ccc(-c3csc(N)n3)cc2CC1C (stereo not given) -1.31%, Cc1ccc(S(=O)(=O)C(C#N)c2nc3ccccc3nc2N2CCCC2)cc1C (stereo not given) 8.83%, Cc1occc1C(=O)Nc1cccc(Cn2cccn2)c1 0.791%, O=C1NC(c2ccncc2)Nc2sc3c(c21)CCCC3 (stereo not given) 1.19%, O=C(NCc1ccc(Cl)cc1)c1cc2c(nc3sccn32)s1 -0.656%, CCCc1nc2ccccc2c(=O)n1/N=C/c1ccc(O)c(O)c1 0.0898%, FC(F)(F)c1cc(-c2cccs2)nc(NCc2ccco2)n1 -4.7%, CO[C@H]1COC(=O)[C@@H](C)NC(=O)C/C=C\[C@@H](C)[C@H](OC)COC(=O)C/C=C\[C@@H]1C -2.28% [at 15.4 µM], Cc1cn(COC/C=C/c2ccccc2)c(=O)[nH]c1=O 1.28%, Cc1ccc(NC(=O)CN2CCC3(O)CCCCC3C2c2ccc3c(c2)OCO3)c(C)c1 (stereo not given) -4.21%, CCNS(=O)(=O)c1ccc(NC(=O)Nc2cccc(OC)c2)cc1 0.136%
